# From PubChem BioAssay (EPA / NIEHS)
# Results filed as inconclusive are left out. Active and inactive are the calls of the source. Rule for the calls: active = hit-call score of the fitted dose curve at least 0.9, where 1 is the maximum; inconclusive = response in the unintended direction; inactive = score below 0.9.
# Tests used:
# [1] = molecular target: rat Serotonin, 5-Hydroxytryptamine Receptor 1 (5HT1), Non-Selective Binding, Htr1a (gene 24473) (UniProt P19327); experiment: NVS_GPCR_r5HT1_NonSelective: NovaScreen (NVS) G Protein-Coupled Receptor Assay for rat Serotonin, 5-Hydroxytryptamine Receptor 1 (5HT1), Non-Selective Binding (AID 2283286)
# Summary of the method: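 Binding of a radioligand to rat cortex membranes is read by filtration and scintillation counting after 1 h. Compounds were screened at 25 uM in duplicate. Actives were then titrated to a top of 50 uM. DMSO is the baseline.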
# [2] = molecular target: rat Adrenergic, Alpha 1A Receptor (Adra1A), Adra1a (gene 29412) (UniProt P43140); experiment: NVS_GPCR_rAdra1A: NovaScreen (NVS) G Protein-Coupled Receptor Assay for rat Adrenergic, Alpha 1A Receptor (Adra1A) (AID 2283296)
# Summary of the method: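 Filter radiodetection after 1 h competitive binding on CEC-pretreated rat cortical membranes. Duplicate single-point screening at 25 uM; active chemicals retested across concentration series.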
# [3] = molecular target: rat Adrenergic Receptor, Beta (Adrb), Non-selective Binding, Adrb1 (gene 24925) (UniProt P18090); experiment: NVS_GPCR_rAdrb_NonSelective: NovaScreen (NVS) G Protein-Coupled Receptor Assay for rat Adrenergic Receptor, Beta (Adrb), Non-selective Binding (AID 2283298)
# Summary of the method: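 Rat cortical membranes incubated 1 h with beta-adrenergic radioligand and test chemical; bound ligand measured by filtration and scintillation counting. Screen at 25 uM duplicate, then concentration series with 50 uM maximum; loss of signal versus DMSO.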
# [4] = test system: 5-hydroxytryptamine receptor 2C (pig); experiment: NVS_GPCR_p5HT2C: NovaScreen (NVS) G Protein-Coupled Receptor Assay for pig Serotonin, 5-Hydroxytryptamine Receptor 2C (5HT2C) (AID 2283288)
# Summary of the method: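 Radioligand displacement on membranes from pig choroid plexus, detected by filter scintillation counting after 1 h. Tested first at a single 25 uM in duplicate, then in concentration-response for actives; DMSO served as baseline.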
# [5] = molecular target: human Opioid Receptor Mu (Opiate Mu), OPRM1 (gene 4988) (UniProt P35372); experiment: NVS_GPCR_hOpiate_mu: NovaScreen (NVS) G Protein-Coupled Receptor Assay for human Opioid Receptor Mu (Opiate Mu) (AID 2283290);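 note: hits lower bound tracer signal versus DMSO meaning displacement of the ligand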
# Summary of the method: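 Primary screen in duplicate at 25 uM, with actives followed in concentration series. CHO-derived receptor membranes, cell-free; bound radioligand read by scintillation counting after filtration at 2.5 h, decrease scored against DMSO.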
# [6] = molecular target: rat Serotonin, 5-Hydroxytryptamine Receptor (5HT), Non-Selective Binding, Htr1a (gene 24473) (UniProt P19327); experiment: NVS_GPCR_r5HT_NonSelective: NovaScreen (NVS) G Protein-Coupled Receptor Assay for rat Serotonin, 5-Hydroxytryptamine Receptor (5HT), Non-Selective Binding (AID 2283295)
# Summary of the method: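 Rat cortex membrane preparation incubated 1 h with radioligand and test chemical; bound radioactivity counted after filtration. Screening began in duplicate at 25 uM with concentration-series follow-up; fitting relative to DMSO.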
# [7] = molecular target: rat Adrenergic Receptor, Alpha 2 (Adra2), Non-selective Binding, Adra2a (gene 25083) (UniProt P22909); experiment: NVS_GPCR_rAdra2_NonSelective: NovaScreen (NVS) G Protein-Coupled Receptor Assay for rat Adrenergic Receptor, Alpha 2 (Adra2), Non-selective Binding (AID 2283299)
# Summary of the method: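 Filter-based scintillation counting of radioligand binding to rat cortical membrane receptors, measured 1.25 hours post-dosing; loss of signal versus DMSO indicates displacement. Initial single-concentration duplicate at 25 uM, then concentration series.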
# [8] = molecular target: rat Neurokinin-1 Receptor (NK1), Tacr1 (gene 24807) (UniProt P14600); experiment: NVS_GPCR_rNK1: NovaScreen (NVS) G Protein-Coupled Receptor Assay for rat Neurokinin-1 Receptor (NK1) (AID 2283309)
# Summary of the method: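 Competitive radioligand binding to NK1 in rat submaxillary membranes, 1 h incubation, filtration and scintillation read-out. Compounds first screened at 25 uM in duplicate, then concentration-response for actives; signal loss relative to DMSO.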
# [9] = molecular target: rat Neurokinin-3 Receptor (NK3), Tacr3 (gene 24808) (UniProt P16177); experiment: NVS_GPCR_rNK3: NovaScreen (NVS) G Protein-Coupled Receptor Assay for rat Neurokinin-3 Receptor (NK3) (AID 2283310)
# Summary of the method: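 Filter-based radioligand displacement on rat cortex membrane preparations, read by scintillation 2 h post-dose. Chemicals first tested in duplicate at 25 uM; actives followed up in concentration series with a 50 uM maximum.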
# [10] = test system: rabbit Platelet Activating Factor Receptor (PAF), gene 100354046; experiment: NVS_GPCR_rabPAF: NovaScreen (NVS) G Protein-Coupled Receptor Assay for rabbit Platelet Activating Factor Receptor (PAF) (AID 2283287)
# Summary of the method: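 Rabbit platelet membrane preparation; radioligand displacement read by filter-based scintillation counting 1 h after dosing, loss of signal versus DMSO. Primary screen in duplicate at 25 uM, actives followed up in concentration series.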
# [11] = molecular target: rat Histamine Receptor (H3), Hrh3 (gene 85268) (UniProt Q9QYN8); experiment: NVS_GPCR_rH3: NovaScreen (NVS) G Protein-Coupled Receptor Assay for rat Histamine Receptor (H3) (AID 2283303)
# Summary of the method: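 Filter-binding radioligand competition on rat forebrain membranes, 1 h incubation; compounds screened at 25 µM in duplicate and followed in concentration series to 50 µM, loss of bound signal vs DMSO.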
# [12] = molecular target: Adra2b (gene 24174) (UniProt P19328); experiment: NVS_GPCR_rmAdra2B: NovaScreen (NVS) G Protein-Coupled Receptor Assay for hybird cells Adrenergic, Alpha 2B Receptor (Adra2B) (AID 2283306)
# Summary of the method: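 Compounds screened first at 25 uM in duplicate, with actives followed up in concentration-response; specific radioligand displacement from hybrid neuroglioma/blastoma cell membrane preparations measured by filter scintillation counting after 1 h, normalized to DMSO.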
# [13] = molecular target: rat Opioid Receptor, Non-selective Sodium (Na+) Binding, Oprm1 (gene 25601) (UniProt P33535); experiment: NVS_GPCR_rOpiate_NonSelectiveNa: NovaScreen (NVS) G Protein-Coupled Receptor Assay for rat Opioid Receptor, Non-selective Sodium (Na+) Binding (AID 2283311)
# Summary of the method: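 Filtration radioligand binding on rat forebrain membrane preparations, read 1.5 h after dosing. Single-concentration 25 µM primary screen in duplicate, followed by singleton concentration series to 50 µM max for actives; DMSO baseline.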
# [14] = molecular target: guinea pig Bradykinin Receptor B2 (BK2), BDKRB2 (gene 100135486) (UniProt O70526); experiment: NVS_GPCR_gBK2: NovaScreen (NVS) G Protein-Coupled Receptor Assay for guinea pig Bradykinin Receptor B2 (BK2) (AID 2283292)
# Summary of the method: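 Guinea pig ileum membrane preparation incubated 1 h with radioligand and test chemical; bound counts measured after filtration. Primary duplicate screening at 25 uM, then singleton concentration series with a 50 uM top dose; DMSO as baseline.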
# [15] = molecular target: rat Adrenergic, Alpha 1, Non-selective Receptor (Adra1), Adra1a (gene 29412) (UniProt P43140); experiment: NVS_GPCR_rAdra1_NonSelective: NovaScreen (NVS) G Protein-Coupled Receptor Assay for rat Adrenergic, Alpha 1, Non-selective Receptor (Adra1) (AID 2283289)
# Summary of the method: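 Chemicals first screened in duplicate at 25 uM, then actives tested in concentration series up to 50 uM. Binding measured as displacement of radioligand from rat forebrain membrane receptors, 1 h, filtration with scintillation readout; DMSO baseline.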
# [16] = test system: rat Adrenergic, Alpha 1B Receptor (Adra1B), gene 24173; experiment: NVS_GPCR_rAdra1B: NovaScreen (NVS) G Protein-Coupled Receptor Assay for rat Adrenergic, Alpha 1B Receptor (Adra1B) (AID 2283297)
# Summary of the method: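 Filter-binding radioligand competition on membranes from rat liver, read after 1 h by scintillation counting. Single-concentration duplicate screen at 25 uM, followed by concentration-response on actives, normalised to DMSO.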
# [17] = molecular target: rat Gamma-Aminobutyric Acid Type B Receptor (GABBR), Gabbr1 (gene 81657) (UniProt Q9Z0U4); experiment: NVS_GPCR_rGABBR: NovaScreen (NVS) G Protein-Coupled Receptor Assay for rat Gamma-Aminobutyric Acid Type B Receptor (GABBR) (AID 2283301)
# Summary of the method: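 Rat cortical membrane preparation, competitive radioligand binding for 1 h with filtration and scintillation readout. Actives from duplicate single-point 25 uM screening proceeded to concentration series with 50 uM top concentration.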
# Sequence of rat Adrenergic Receptor, Alpha 2 (Adra2), Non-selective Binding, Adra2a (gene 25083) (P22909 whole entry, looked up): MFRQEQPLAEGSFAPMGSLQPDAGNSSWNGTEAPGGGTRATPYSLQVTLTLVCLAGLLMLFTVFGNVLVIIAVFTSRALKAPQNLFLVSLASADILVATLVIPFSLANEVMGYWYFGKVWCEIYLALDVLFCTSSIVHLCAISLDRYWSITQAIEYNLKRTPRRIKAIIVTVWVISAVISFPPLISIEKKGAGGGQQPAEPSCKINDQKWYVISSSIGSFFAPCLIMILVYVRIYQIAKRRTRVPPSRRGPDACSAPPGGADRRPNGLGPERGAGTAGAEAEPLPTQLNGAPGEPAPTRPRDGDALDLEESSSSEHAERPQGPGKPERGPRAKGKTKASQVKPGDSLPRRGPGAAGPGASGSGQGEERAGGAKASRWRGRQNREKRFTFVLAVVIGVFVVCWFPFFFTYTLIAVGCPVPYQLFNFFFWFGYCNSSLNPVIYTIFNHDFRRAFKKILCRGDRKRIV
# Sequence of rat Serotonin, 5-Hydroxytryptamine Receptor 1 (5HT1), Non-Selective Binding, Htr1a (gene 24473) (P19327 whole entry, looked up): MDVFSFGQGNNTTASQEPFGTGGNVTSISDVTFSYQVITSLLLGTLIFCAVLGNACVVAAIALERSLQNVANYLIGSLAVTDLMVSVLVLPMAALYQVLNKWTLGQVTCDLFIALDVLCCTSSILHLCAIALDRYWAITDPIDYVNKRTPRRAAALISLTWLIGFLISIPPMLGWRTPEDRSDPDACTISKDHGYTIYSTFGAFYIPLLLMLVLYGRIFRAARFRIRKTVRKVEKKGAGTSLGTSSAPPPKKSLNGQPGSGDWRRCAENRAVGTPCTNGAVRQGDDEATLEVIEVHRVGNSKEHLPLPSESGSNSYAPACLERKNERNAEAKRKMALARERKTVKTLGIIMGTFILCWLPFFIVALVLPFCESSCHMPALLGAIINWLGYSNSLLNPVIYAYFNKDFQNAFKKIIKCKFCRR
# Sequence of rat Serotonin, 5-Hydroxytryptamine Receptor (5HT), Non-Selective Binding, Htr1a (gene 24473) (P19327 whole entry, looked up): as above
# Sequence of rat Opioid Receptor, Non-selective Sodium (Na+) Binding, Oprm1 (gene 25601) (P33535 whole entry, looked up): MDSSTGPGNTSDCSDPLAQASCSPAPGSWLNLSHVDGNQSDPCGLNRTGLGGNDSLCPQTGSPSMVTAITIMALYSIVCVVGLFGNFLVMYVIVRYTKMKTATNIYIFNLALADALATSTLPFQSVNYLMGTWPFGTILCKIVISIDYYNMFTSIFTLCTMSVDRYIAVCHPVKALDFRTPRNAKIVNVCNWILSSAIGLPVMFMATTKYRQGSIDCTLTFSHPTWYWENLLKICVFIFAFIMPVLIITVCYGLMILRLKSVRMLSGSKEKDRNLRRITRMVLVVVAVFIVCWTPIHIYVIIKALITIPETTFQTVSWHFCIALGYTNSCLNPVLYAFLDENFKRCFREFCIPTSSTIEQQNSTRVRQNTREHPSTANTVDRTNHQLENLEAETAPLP
# Sequence of rat Adrenergic, Alpha 1A Receptor (Adra1A), Adra1a (gene 29412) (P43140 whole entry, looked up): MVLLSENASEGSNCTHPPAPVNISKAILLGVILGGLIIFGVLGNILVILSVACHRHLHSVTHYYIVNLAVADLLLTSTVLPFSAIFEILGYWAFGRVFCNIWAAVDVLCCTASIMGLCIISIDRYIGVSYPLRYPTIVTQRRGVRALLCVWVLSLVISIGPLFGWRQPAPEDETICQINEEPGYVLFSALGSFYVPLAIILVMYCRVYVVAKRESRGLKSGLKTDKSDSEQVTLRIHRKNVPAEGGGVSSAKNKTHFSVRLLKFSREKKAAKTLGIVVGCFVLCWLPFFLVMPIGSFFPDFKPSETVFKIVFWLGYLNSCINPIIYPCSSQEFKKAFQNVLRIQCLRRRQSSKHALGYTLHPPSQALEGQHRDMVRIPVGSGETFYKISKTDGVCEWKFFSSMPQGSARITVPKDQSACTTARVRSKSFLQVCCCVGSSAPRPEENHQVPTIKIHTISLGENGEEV
# Sequence of Adra2b (gene 24174) (P19328 whole entry, looked up): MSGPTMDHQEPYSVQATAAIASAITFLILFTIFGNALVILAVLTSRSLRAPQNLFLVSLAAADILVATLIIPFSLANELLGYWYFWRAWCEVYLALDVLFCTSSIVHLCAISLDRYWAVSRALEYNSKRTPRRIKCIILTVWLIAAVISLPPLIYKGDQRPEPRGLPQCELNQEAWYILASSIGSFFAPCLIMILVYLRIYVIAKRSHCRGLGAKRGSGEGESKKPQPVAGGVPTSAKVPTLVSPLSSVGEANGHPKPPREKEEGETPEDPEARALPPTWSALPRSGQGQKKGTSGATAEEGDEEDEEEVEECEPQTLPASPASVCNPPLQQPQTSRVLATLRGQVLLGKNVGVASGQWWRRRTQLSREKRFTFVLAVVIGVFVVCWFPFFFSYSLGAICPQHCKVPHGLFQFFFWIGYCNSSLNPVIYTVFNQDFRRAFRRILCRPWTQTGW
# Sequence of human Opioid Receptor Mu (Opiate Mu), OPRM1 (gene 4988) (P35372 whole entry, looked up): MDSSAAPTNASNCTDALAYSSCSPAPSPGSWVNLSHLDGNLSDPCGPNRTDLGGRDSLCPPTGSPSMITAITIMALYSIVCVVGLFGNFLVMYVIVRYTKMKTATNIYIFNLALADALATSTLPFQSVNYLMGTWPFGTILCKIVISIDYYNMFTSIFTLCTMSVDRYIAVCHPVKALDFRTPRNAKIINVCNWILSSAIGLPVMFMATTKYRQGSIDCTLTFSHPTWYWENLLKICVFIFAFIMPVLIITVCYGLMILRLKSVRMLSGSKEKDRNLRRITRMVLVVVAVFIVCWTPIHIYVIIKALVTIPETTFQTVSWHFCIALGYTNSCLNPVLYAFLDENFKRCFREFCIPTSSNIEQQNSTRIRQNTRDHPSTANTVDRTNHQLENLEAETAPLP
# Sequence of rat Neurokinin-1 Receptor (NK1), Tacr1 (gene 24807) (P14600 whole entry, looked up): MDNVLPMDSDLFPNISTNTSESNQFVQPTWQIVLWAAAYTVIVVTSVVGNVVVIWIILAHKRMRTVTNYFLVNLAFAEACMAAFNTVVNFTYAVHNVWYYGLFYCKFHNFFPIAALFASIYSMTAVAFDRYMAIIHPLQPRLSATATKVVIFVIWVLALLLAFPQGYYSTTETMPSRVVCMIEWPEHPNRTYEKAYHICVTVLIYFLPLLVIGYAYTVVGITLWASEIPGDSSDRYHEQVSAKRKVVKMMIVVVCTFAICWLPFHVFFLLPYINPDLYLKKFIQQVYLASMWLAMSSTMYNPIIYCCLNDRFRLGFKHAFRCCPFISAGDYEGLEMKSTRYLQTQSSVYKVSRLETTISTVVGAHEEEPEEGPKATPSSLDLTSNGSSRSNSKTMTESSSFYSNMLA
# Sequence of rat Adrenergic Receptor, Beta (Adrb), Non-selective Binding, Adrb1 (gene 24925) (P18090 whole entry, looked up): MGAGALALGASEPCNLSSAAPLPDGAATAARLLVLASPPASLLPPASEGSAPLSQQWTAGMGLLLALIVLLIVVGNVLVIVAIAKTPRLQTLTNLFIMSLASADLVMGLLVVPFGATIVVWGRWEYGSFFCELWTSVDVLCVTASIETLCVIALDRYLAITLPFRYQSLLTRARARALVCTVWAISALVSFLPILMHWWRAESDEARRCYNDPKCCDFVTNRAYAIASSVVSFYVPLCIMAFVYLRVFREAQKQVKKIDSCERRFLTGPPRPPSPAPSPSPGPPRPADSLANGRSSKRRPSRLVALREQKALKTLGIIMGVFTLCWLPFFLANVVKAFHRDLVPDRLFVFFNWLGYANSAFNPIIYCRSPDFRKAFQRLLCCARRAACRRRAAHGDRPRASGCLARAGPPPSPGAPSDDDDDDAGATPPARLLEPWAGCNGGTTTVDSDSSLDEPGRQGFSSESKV
# Sequence of rat Gamma-Aminobutyric Acid Type B Receptor (GABBR), Gabbr1 (gene 81657) (Q9Z0U4 whole entry, looked up): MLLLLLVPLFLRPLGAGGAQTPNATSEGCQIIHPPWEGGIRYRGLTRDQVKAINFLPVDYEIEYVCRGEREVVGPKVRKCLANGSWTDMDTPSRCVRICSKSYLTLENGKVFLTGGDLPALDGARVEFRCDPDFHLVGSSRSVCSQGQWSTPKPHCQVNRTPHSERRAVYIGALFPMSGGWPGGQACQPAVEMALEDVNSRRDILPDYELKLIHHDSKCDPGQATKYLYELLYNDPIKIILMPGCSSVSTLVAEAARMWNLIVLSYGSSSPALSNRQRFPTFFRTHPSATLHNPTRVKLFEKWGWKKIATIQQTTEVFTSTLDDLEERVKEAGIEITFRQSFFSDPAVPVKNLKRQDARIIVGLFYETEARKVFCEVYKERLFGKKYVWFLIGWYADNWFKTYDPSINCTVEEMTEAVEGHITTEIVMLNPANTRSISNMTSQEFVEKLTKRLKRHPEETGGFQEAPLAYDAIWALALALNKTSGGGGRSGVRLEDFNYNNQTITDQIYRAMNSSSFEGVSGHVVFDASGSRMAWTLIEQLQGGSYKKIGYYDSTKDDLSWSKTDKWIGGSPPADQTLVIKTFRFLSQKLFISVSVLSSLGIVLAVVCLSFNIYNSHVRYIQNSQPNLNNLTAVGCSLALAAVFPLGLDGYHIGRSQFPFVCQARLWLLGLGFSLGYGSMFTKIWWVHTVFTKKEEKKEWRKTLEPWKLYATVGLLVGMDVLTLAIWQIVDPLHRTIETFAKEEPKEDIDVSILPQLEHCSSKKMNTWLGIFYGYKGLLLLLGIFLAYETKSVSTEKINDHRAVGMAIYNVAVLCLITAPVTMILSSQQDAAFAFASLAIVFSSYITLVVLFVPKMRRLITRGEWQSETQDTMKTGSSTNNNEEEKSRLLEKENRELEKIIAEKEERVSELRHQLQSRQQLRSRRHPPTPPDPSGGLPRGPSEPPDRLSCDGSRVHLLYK
smiles,measurement,setting,value
CCCCCCCC1CCC(=O)O1 (configuration not stated),outcome,[1],inactive
same,outcome,[2],inactive
same,outcome,[3],inactive
CCn1nc(C)c2c1C(=O)NCC(c1ccc(O)cc1)=N2,outcome,[1],inactive
same,outcome,[4],inactive
same,outcome,[5],inactive
same,outcome,[6],inactive
same,outcome,[2],inactive
same,outcome,[3],inactive
same,outcome,[7],inactive
same,outcome,[8],inactive
same,outcome,[9],inactive
Cc1nccn1-c1ccc(Sc2cccc(C3(C(N)=O)CCOCC3)c2)cc1,AC50,[10],15.8 µM (active)
same,AC50,[7],11.1 µM (active)
same,AC50,[11],25 µM (active)
same,AC50,[12],8.46 µM (active)
same,AC50,[8],25 µM (active)
same,outcome,[13],inactive
CNC(C)=O,outcome,[14],inactive
c1ccc2cc3ccccc3cc2c1,outcome,[5],inactive
O=C(O)[C@H](O)[C@@H](O)C(=O)O,outcome,[5],inactive
CC(C)C(=O)Nc1ccc([N+](=O)[O-])c(C(F)(F)F)c1,outcome,[4],inactive
COc1cc2c(c(OC)c1OC)-c1ccc(OC)c(=O)cc1[C@@H](NC(C)=O)CC2,AC50,[10],17.1 µM (active)
COc1cc(C(C)C)c2c(c1)S(=O)(=O)N(COc1cc(=O)n3cccc(OCCN4CCCCC4)c3n1)C2=O,AC50,[15],3.1 µM (active)
same,outcome,[5],inactive
same,outcome,[2],inactive
same,AC50,[16],3.17 µM (active)
same,AC50,[7],4.16 µM (active)
same,AC50,[12],2.98 µM (active)
same,AC50,[13],8.62 µM (active)
O=c1[nH]cnc2c1ncn2[C@H]1CC[C@@H](CO)O1,outcome,[6],inactive
same,outcome,[17],inactive
CCCCCCCCN(C)C,outcome,[7],inactive
same,outcome,[12],inactive
Cc1ncc([C@@H](CCCCCCc2ccc3c(n2)NCCC3)CC(=O)O)cn1,outcome,[6],inactive
c1ccc(C(O[C@@H]2CCCN(CCc3ccc4c(c3)OCO4)C2)c2ccccc2)cc1,AC50,[1],9.62 µM (active)
same,AC50,[4],5.08 µM (active)
same,AC50,[5],5.65 µM (active)
same,outcome,[14],inactive
same,AC50,[6],5.63 µM (active)
same,AC50,[2],11.3 µM (active)
same,AC50,[16],17 µM (active)
same,AC50,[7],19.5 µM (active)
same,outcome,[17],inactive
same,AC50,[12],7.75 µM (active)
same,AC50,[13],6.18 µM (active)
S=P(N1CC1)(N1CC1)N1CC1,outcome,[7],inactive
